Bioassay records deposited in PubChem BioAssay by several laboratories.
Hits are enriched below; roughly 12% of the tested compounds scored in any of these assays.
L major viab: Leishmania major promastigote growth inhibition, primary screen | Leishmania major promastigotes, resazurin fluorescence viability | inhibition, % at 10 µM | hit rate 9% among 200,000 | AID 1063, 2008; in the data active = inhibition above about 50%;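 note: promastigotes grown with compound for 44 hours at 28 °C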
Insulin prom inh: inhibitors of insulin promoter-driven GFP, primary screen, imaging, TRM-6 cells (human fetal islet line), eGFP reporter, cell count | hit rate 0.9% among 130,000 | AID 1273, 2008 | inhibition, % at 2 µM | reporter expression induced with tamoxifen;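 active = inhibition above the mean plus 3 SD, with well images judged a real hit on visual review, cut at about 60% in these data, passing the limit was not always enough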
Insulin prom up: insulin promoter activators in MIN6 cells, imaging, high-content screening, mouse beta cells; MIN6 insulin promoter-GFP reporter; stronger effect = higher value; z-score at 5 µM; hit rate 0.3% among 190,000;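 active = z-score above 3 at 5 µM with at least 500 cells counted in the well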
KCC2 mod: KCC2 cotransporter modulators, thallium flux, primary screen, cell-based, HEK293 KCC2, FluoZin-2 fluorescence, MLSMR | Solute carrier family 12 member 5 (Homo sapiens), Q9H2X9 | KCC2 cells, thallium flux FluoZin-2 fluorescence | B-score of Tl+ flux slope (higher = more flux/activation; lower = inhibition) at 10 µM | hit rate 2.2% among 190,000;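 active = thallium flux slope and its plate-corrected score both differing from the plate sample mean at a set confidence after two filtering rounds, in either direction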;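 note: slope of fluorescence scaled to starting intensity during 10 to 20 s after thallium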
Target sequence (Q9H2X9 whole entry, looked up): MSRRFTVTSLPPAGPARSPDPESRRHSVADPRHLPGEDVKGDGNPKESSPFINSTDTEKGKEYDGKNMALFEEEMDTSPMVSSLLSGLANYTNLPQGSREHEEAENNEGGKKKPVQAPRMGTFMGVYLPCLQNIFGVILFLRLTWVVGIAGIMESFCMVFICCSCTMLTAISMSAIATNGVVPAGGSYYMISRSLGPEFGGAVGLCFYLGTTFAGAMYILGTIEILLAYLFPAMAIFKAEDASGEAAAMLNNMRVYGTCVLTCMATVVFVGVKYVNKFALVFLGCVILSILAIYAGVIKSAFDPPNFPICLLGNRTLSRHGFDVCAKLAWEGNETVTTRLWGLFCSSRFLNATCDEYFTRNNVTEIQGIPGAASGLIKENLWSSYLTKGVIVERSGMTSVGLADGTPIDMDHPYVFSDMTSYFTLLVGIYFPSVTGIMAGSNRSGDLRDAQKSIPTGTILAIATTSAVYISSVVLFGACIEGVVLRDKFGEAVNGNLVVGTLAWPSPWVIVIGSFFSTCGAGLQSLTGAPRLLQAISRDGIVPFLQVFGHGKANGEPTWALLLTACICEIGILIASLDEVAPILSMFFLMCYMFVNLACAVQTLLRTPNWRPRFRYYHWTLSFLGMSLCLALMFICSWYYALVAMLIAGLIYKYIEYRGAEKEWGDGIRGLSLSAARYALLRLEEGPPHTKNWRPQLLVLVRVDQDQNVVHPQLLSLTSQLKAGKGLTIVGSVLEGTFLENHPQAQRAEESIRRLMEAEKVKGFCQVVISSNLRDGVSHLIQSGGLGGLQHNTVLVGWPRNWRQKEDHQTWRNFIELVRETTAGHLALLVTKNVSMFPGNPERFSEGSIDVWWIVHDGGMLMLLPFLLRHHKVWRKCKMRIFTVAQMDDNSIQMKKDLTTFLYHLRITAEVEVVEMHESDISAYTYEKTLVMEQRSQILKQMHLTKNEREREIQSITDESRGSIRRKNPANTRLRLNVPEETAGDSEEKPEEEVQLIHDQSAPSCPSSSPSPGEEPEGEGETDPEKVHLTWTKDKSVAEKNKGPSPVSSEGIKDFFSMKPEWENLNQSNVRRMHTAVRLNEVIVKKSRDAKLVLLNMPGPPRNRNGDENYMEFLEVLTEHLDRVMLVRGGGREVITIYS
WT yeast gro inh: growth inhibition of WT strain, primary screen, mitochondrial fusion inhibitor project, WT and mutant strains, chemical genetic; mitochondrial fusion phenotypic screen; inhibition, % at 10 µM; hit rate 2.1% among 190,000; AID 1362, 2008; in the data active = inhibition above about 58%; tested in S. cerevisiae
ROMK primary: ROMK potassium channel modulators, primary screen, cell-based, thallium flux, MLSMR library. ATP-sensitive inward rectifier potassium channel 1 (Homo sapiens), P48048. Tet-inducible ROMK, thallium flux fluorescence; actives lie on both sides. B-score at 10 µM. hit rate 2% among 130,000. AID 1918, 2009;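 active = signal ratio slope over the read window, or its plate-corrected B-score, at least 3 SD from the plate mean, either direction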;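 note: B-score of the F/F0 ratio slope over 7 to 12 s after thallium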
An asterisk follows results filed as active; / = no result given.

SMILES	L major viab	Insulin prom inh	Insulin prom up	KCC2 mod	WT yeast gro inh	ROMK primary
CCOc1cc(CNC(C)(C)C)ccc1OCC(=O)Nc1cccc(C(F)(F)F)c1	84*	/	-1.1	-0.088	17	-2.1
CCOc1ccc(C(=O)Nc2nc3ccccc3[nH]2)cc1OCC	52*	18	-2.2	-1.5	19	-1.7
OC(COc1ccccc1)Cn1c2ccccc2c2ccccc21 (stereo not drawn)	70*	-10	/	-0.029	80*	/
CCCCn1c(CN2CCN(c3cccc(Cl)c3)CC2)nc2c1c(=O)n(C)c(=O)n2C	-7	0	-5.6	-2.4	72*	/
CN(CC(=O)Nc1ccc(S(=O)(=O)N2CCCC2)cc1)Cc1ccc(Cl)cc1Cl	86*	-27	0.38	0.37	39	-0.024
O=C(Sc1ccccc1)c1cccc(Cn2cc(C(F)(F)F)ccc2=O)c1	/	/	/	-0.35	/	/
COc1ccc(OC)c(-n2c(-c3ccccc3)n[nH]c2=S)c1	-10	/	0.16	0.069	-14	-0.099
NC1=NC(=O)/C(=C\c2ccco2)S1	/	/	0.71	2.2	/	/
C=CCNC(=S)N/N=C(\C)c1ccccn1	100*	38	/	/	35	1.4
CC(C)N(C(=S)NC1CCCCC1)c1ccccc1	11	7	0.25	-0.98	59*	/
CCCCC(NC(C)=O)c1nc2ccccc2[nH]1 (stereo not drawn)	-6	/	0.54	0.93	3	/
CCN(CCCNC(=O)CCCOc1cc(=O)n(C)c2ccccc12)Cc1ccccc1	86*	0	1.4	-0.28	9	1.3
COc1ccc(O)c(C(=O)c2coc(=N)c(C(=O)Nc3ccc(SC(F)F)cc3)c2)c1	83*	-82	-0.33	0.091	32	-1.4
O=C(C1CCCCC1)N1CCN(S(=O)(=O)c2ccc(Cl)cc2)CC1	0	/	-0.24	-0.52	5	/
COC(=O)c1cn(NC(=O)C2CCC(C(C)(C)C)CC2)c(=O)c2ccccc12 (stereo not drawn)	-8	-18	-0.7	0.11	-4	/
CN(C)CCNC(=O)c1sc2cccc(F)c2c1Cl	19	/	-0.11	-1	2	-0.2
O=[N+]([O-])c1cccc(-c2cc(C(F)(F)F)n3nc(-c4ccccc4)cc3n2)c1	/	/	0.89	-0.71	/	-0.71
Oc1c(/C=N/Nc2cccc3cccnc23)ccc2ccccc12	-14	73*	-0.13	0.38	10	0.28
Cc1ccc2[nH]c(=O)c(C(c3nnnn3CCc3ccccc3)N3CCOCC3)cc2c1 (stereo not drawn)	97*	33	0.08	-0.24	-18	/
CCOC(=O)C(C)(C)N(Cc1ccc(Cl)cc1)S(=O)(=O)c1ccc(Cl)c([N+](=O)[O-])c1	99*	-7	0.5	-1.4	20	-1.3
COc1ccc(Cl)cc1NC(=S)NCCN1CCOCC1	-2	/	0.3	0	-10	0.044
COc1ccccc1CN(C(=O)CCl)C(C(=O)NC1CCCCC1)c1ccncc1 (stereo not drawn)	61*	48	0.04	1.3	0	/
CCN1CCN(CCCNC(=O)CCc2nc(-c3ccc(OC)cc3)no2)CC1	-5	-20	0.14	-0.28	-5	-0.16
CNCc1c(OCc2ccc(F)cc2)ccc2ccccc12	63*	/	-2.5	0.33	10	-0.74
COc1ccc(NC(=S)NC(NC(=O)c2ccc(Cl)cc2Cl)C(Cl)(Cl)Cl)c([N+](=O)[O-])c1 (stereo not drawn)	12	-113	-1.1	-0.53	68*	/
SMILES	L major viab	Insulin prom inh	Insulin prom up	KCC2 mod	WT yeast gro inh	ROMK primary
COc1cccc(OCc2nc3ccccc3[nH]2)c1	5	/	-0.49	/	18	/
CCN(CC)c1ccc(N2C(=O)/C(=C/c3cccnc3)SC2=S)cc1	-3	-10	0.65	/	9	/
CCC(Sc1nc2ccccc2[nH]1)C(=O)Nc1ccc(NC(C)=O)cc1 (stereo not drawn)	3	/	0	0.2	-12	1.6
CC1CCN(c2ccc(C(=O)O)cc2)CC1	-6	/	/	-0.063	27	/
Cc1cccc(N(CC(N)=O)C2SC(=O)NC2=O)c1 (stereo not drawn)	-7	45	0.46	-0.79	18	0.74
O=C(Nc1ccc(OCC(F)(F)C(F)F)c(C(F)(F)F)c1)c1ccccc1O	100*	30	-0.52	-0.27	75*	/
CC(=C/c1ccccc1)/C=N/Nc1nc(N2CCOCC2)nc(N2CCOCC2)n1	63*	33	-1.3	-0.15	-4	0.15
O=S(=O)(Nc1ccc(-c2cn3cccnc3n2)cc1)c1ccccc1	3	/	0.17	-0.23	-14	0.015
COCCn1nnnc1C(c1cc2cc(C)ccc2[nH]c1=O)N1CCCCCC1 (stereo not drawn)	-7	35	0.32	0.12	10	/
COc1ccccc1/C=C1/C(=O)N(c2cc(C)cc(C)c2)C(c2cccc([N+](=O)[O-])c2)S1(=O)=O (stereo not drawn)	19	22	/	0.11	-2	-0.37
Cc1ccc2c(c1)cc(CN(Cc1ccc3c(c1)OCO3)S(=O)(=O)c1ccccc1)c1nnnn12	99*	-21	-3.8	0.29	-6	/
CCCCn1c(NCc2ccccc2NS(=O)(=O)c2ccc(C)cc2)nc2ccccc21	42	15	-0.09	1.5	-2	/
CN1CCN(CC(O)COc2ccc(OCC(O)CN3CCN(C)CC3)cc2)CC1 (stereo not drawn)	0	-25	0.56	0.12	-7	/
CC1=C(C(=O)OCCOc2ccccc2)C(c2ccc(C)o2)C2=C(CC(C)(C)CC2=O)N1 (stereo not drawn)	32	/	-1.1	-2.7	5	-3.1
COc1cc(NC(=O)c2cc(OC)c(OC)c(OC)c2)c(OC)cc1NC(=O)CN1CCCCC1	9	49	-0.34	0.2	9	/
NNC(=O)c1cccc(COc2ccc(Br)cc2)c1	-1	/	0.04	-0.85	73*	/
COc1ccc(S(=O)(=O)NCC2CCCN(C(=O)CNC(C)=O)C2)cc1 (stereo not drawn)	-3	/	-0.13	-1.4	-4	-0.26
O=[N+]([O-])c1ccc(/C=N/Nc2nc(N3CCOCC3)nc(N3CCOCC3)n2)cc1	-4	/	-0.04	-0.00036	-7	0.49
COc1ccc(CCn2c(-c3cc([N+](=O)[O-])cc([N+](=O)[O-])c3)nc3nc4ccccc4nc32)cc1	89*	-108	0.09	0.25	20	0.42
Cc1sc2nc(C3CC3)nc(SCC(=O)N3CC(=O)Nc4ccccc43)c2c1C	2	24	/	12*	37	/
CCOC(=O)c1c(NC(=O)OC)sc(C(=O)N(C)C)c1C	2	36	0.12	1.6	71*	0.9
CC(C)(C)n1nnnc1C(c1ccccn1)N1CCN(C(c2ccccc2)c2ccccc2)CC1 (stereo not drawn)	27	33	-1.1	-0.89	44	-2.6
O=C(O)c1ccc(N=NNc2cccc([N+](=O)[O-])c2)cc1	5	-64	-0.41	-0.48	0	-0.12
Cc1nc(Nc2ccccc2)sc1C(=O)c1ccccc1	/	/	0.01	-0.22	/	/
